Assay results reported in the supplement of paper PMC9950053.
Counter-ions that a name gives are not always drawn.

The molecules below were run on Danio rerio larvae (5 dpf) (assay: combined upward orientation toward moving lines (periods 7-14) minus DMSO control (percentage points); higher = more orientation with moving lines than DMSO larvae). Settings: 10 µM; exposure time: 3 h pre-incubation + 3 h imaging.
Protocol: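 Wild-type 5 dpf zebrafish larvae (n=48 per drug, 96-well plates, 28.5 °C) were exposed to Tocris FDA-approved library compounds at 10 µM (0.1% DMSO) for 3 h before and 3 h during imaging. Images were taken every 6 s during visual (moving coloured lines) and acoustic stimuli, and larvae were tracked with the DeepLabCut-based Z-LaP Tracker. Each behavioural measure is the treated-group mean minus the DMSO vehicle control mean (n=844), in percentage points. This mapping covers compounds with 4-character plate codes.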
With `C=CCN1C[C@H](C(=O)N(CCCN(C)C)C(=O)NCC)C[C@@H]2c3cccc4[nH]cc(c34)C[C@H]21` [Cabergoline] the “combined upward orientation toward moving lines” value was -13.9.
`CC(C)C[C@H]1C(=O)N2CCC[C@H]2[C@]2(O)O[C@](NC(=O)[C@@H]3C=C4c5cccc6[nH]c(Br)c(c56)C[C@H]4N(C)C3)(C(C)C)C(=O)N12` [Bromocriptine mesylate] was tested, and the “combined upward orientation toward moving lines” value was -39.
For `CN1C[C@H](C(=O)N[C@]2(C)O[C@@]3(O)[C@@H]4CCCN4C(=O)[C@H](Cc4ccccc4)N3C2=O)C[C@@H]2c3cccc4[nH]cc(c34)C[C@H]21` [Dihydroergotamine mesylate], the “combined upward orientation toward moving lines” value was -20.6.
For `CC(O)(CS(=O)(=O)c1ccc(F)cc1)C(=O)Nc1ccc(C#N)c(C(F)(F)F)c1` (stereo unspecified) [Bicalutamide], the “combined upward orientation toward moving lines” value was -2.4.
`N[C@@H]1C[C@H]1c1ccccc1` [Tranylcypromine hydrochloride] was tested, and the “combined upward orientation toward moving lines” value was 1.03.
In the case of `O=c1[nH]c2ccccc2n1C1CCN(CCCC(c2ccc(F)cc2)c2ccc(F)cc2)CC1` [Pimozide], the “combined upward orientation toward moving lines” value is reported as -5.82.
In the case of `Cc1cccc([C@H](C)c2c[nH]cn2)c1C` [Dexmedetomidine hydrochloride], the “combined upward orientation toward moving lines” value is reported as -0.0673.
In the case of `COc1cc2c(cc1OC)C1CC(=O)C(CC(C)C)CN1CC2` (stereo unspecified) [Tetrabenazine], the “combined upward orientation toward moving lines” value is reported as -21.4.
`C=C1C[C@@H]2[C@H](CC[C@]3(C)C(=O)CC[C@@H]23)[C@@]2(C)C=CC(=O)C=C12` [Exemestane] was tested, and the “combined upward orientation toward moving lines” value was 1.27.
`CC[C@@H](C(N)=O)N1CCCC1=O` [Levetiracetam] was tested, and the “combined upward orientation toward moving lines” value was -2.84.
In the case of `CCN(C)C(=O)Oc1cccc([C@H](C)N(C)C)c1` [Rivastigmine tartrate], the “combined upward orientation toward moving lines” value is reported as -5.99.
